Reference: ChEMBL document CHEMBL3988442, “University of Dundee, Small-Polar-MMV Screening Library” (2021)
The whole screen tested about 48,000 compounds, of which about 13,000 (27%) showed an effect of 50% or more. Some of the results follow.

tested on: Wolbachia pipientis; experiment: Anti-Wolbachia Cell-Based Screen; assay type: functional; parameters: scale not given: in the data most compounds retested in dose-response had high values; conditions: 5 µM

Row | SMILES | Percent Effect
1 | CC(=O)N1C[C@H]2CCCN(c3ncc(C)cn3)[C@H]2C1 | 4.198%
2 | CCCNc1ccc(C(=O)NCCc2cccc(Cl)c2)cn1 | 116.4%
3 | O=C(Cc1cccnc1)N1CCC2(CC1)CCN(C1CCOCC1)C2.O=C(O)C(F)(F)F.O=C(O)C(F)(F)F | -0.7381%
4 | CCc1nc(C2CCCN2C(=O)c2c[nH]c(C)n2)no1 (stereo not drawn) | -5.998%
5 | O=C(CCc1ccccc1)N1CCn2cc(CN3CCCC3)nc2C1 | 5.739%
6 | CN(C)c1cc2c(nn1)CCN(C(=O)c1ccc(-n3cccn3)nc1)C2 | 103.2%
7 | COc1ccc(C(=O)N(Cc2cnn(C)c2)C(C)C)cc1Br | 9.999%
8 | Cc1ccccc1OCC(O)C(=O)N1CCC2(CC1)CN(C)C(=O)O2 (stereo not drawn) | -0.4396%
9 | NCCC1CN(Cc2cnc3c(-c4ccccc4)cnn3c2)CCO1 (stereo not drawn) | 4.404%
10 | CC(C)(C)NC(=O)N1CCC(NC(=O)Cc2cccnc2)CC1 | -14.05%
11 | COCC(=O)N1CCn2c(CN3CCN(C)CC3)cnc2C1.O=C(O)C(F)(F)F.O=C(O)C(F)(F)F | -7.166%
12 | CCOCCNC(=O)Nc1cccc(-c2nccn2C)c1 | -19.42%
13 | CCn1cnnc1C1CCN(C(=O)C(OC)c2ccccc2)CC1 (stereo not drawn) | -2.664%
14 | CCn1c(C)nnc1CN(C)C1CCN(CCc2ccncc2)C1 (stereo not drawn) | 1.632%
15 | CCc1ncc2c(n1)CN(Cc1nc(-c3cccs3)no1)CC2 | 94.19%
16 | COC(=O)c1cc(C(=O)N2CCOCC2(C)C)n(-c2ccccc2)n1 | -5.811%
17 | CSCC(=O)N(Cc1ccccn1)Cc1ccccc1C | -1.935%
18 | CCN(CC)C1CCN(C(=O)Nc2cc(F)c(OC)c(F)c2)C1 (stereo not drawn) | -0.1207%
19 | O=C(O)C(F)(F)F.O=C(O)C(F)(F)F.c1ccc(CN2CCc3ncnc(C4CCOC4)c3CC2)nc1 (stereo not drawn) | 3.596%
20 | CCn1c(C)cc(C(=O)N2CCCC(c3nc(C)no3)C2)c1C (stereo not drawn) | 12.03%
21 | Cc1noc(C)c1CN1CCCC1c1nc(-c2ccccc2)no1 (stereo not drawn) | -6.071%
22 | O=C(O)C(F)(F)F.O=S(=O)(N[C@@H]1CCO[C@]2(CCN(CC3CCOCC3)C2)C1)C1CC1 | -3.129%

Row | SMILES | Percent Effect
23 | CN(Cc1cc(-c2ccccc2)no1)C(=O)CNS(C)(=O)=O | -3.143%
24 | Cc1nccc(N[C@H]2CN(CCS(C)(=O)=O)C[C@@H]2C2CC2)n1 | -10.57%
25 | CC(C)N1CCC(NC(=O)NCCC(=O)NCc2ccccc2)C1 (stereo not drawn) | -0.958%
26 | CCC(C)c1ccc(NC(=O)C2CCN(C(=O)N(C)C)CC2)cc1 (stereo not drawn) | -1.822%
27 | COCC(c1cccc(C(F)(F)F)c1)N(C)C(=O)c1cc(C)n[nH]1 (stereo not drawn) | -9.299%
28 | CN(C)c1ncccc1CNC(=O)N(Cc1ccccc1F)C1CC1 | 8.051%
29 | CC(Cn1cncn1)NCCN1CCc2ccccc2C1 (stereo not drawn) | 12.32%
30 | COc1cc(CNC(=O)CNc2cc(Cl)ccc2OC)ccn1 | -1.117%
31 | COCCc1noc(-c2ccc(=O)[nH]c2)n1 | -16.05%
32 | CCc1c(C)nc2cc(C3CCN(Cc4ccc(F)cc4)C3)nn2c1O (stereo not drawn) | 99.62%
33 | O=C(N1CCCC1)N1CCO[C@H]2[C@@H](OCc3cccnc3)CC[C@@H]21.O=C(O)C(F)(F)F | -4.224%
34 | CCCN1CCC(Nc2nc(CC)ns2)CC1 | -19.08%
35 | Cc1cc(C)n(CC2(CNC(=O)C(c3ccccc3F)N(C)C)CC2)n1 (stereo not drawn) | -12.38%
36 | CC(NC(=O)N1CCN(CCc2ccccc2)CC1)c1nncn1C (stereo not drawn) | -0.7448%
37 | CCc1ncncc1C(=O)N1CCOC(c2nc(C)n[nH]2)C1 (stereo not drawn) | 2.402%
38 | CCOCC(O)CN1CCN(C(=O)c2ccccc2F)CC1 (stereo not drawn) | 82.64%
39 | Cc1ncc(-c2ccnc(N3CCN(C)CC3)n2)c(-c2cccnc2)n1 | -5.726%
40 | CN(Cc1cccc(F)c1)C(=O)CS(=O)(=O)Cc1ccc(Cl)c(Cl)c1 | 7.071%
41 | COCCN1CC(C(=O)N(C)Cc2cc(-c3cccnc3)no2)CC1=O (stereo not drawn) | -16.5%
42 | Cc1nc(CN(Cc2cccnc2)Cc2ccsc2)c[nH]1 | -3.654%
43 | O=C(c1ccccn1)C1CCCN(c2nccc(CCC(F)(F)F)n2)C1 (stereo not drawn) | 2e-14%
44 | COCC(=O)NS(=O)(=O)c1ccc(F)c(F)c1 | -13.69%

Row | SMILES | Percent Effect
45 | Cn1ccnc1C(=O)NC[C@@H]1OC[C@H]2CN(CC3CC3)CC[C@H]21.O=C(O)C(F)(F)F | -43.28%
46 | CC(C)Cc1noc(CN(C)C(=O)CCNC(=O)c2ccccc2F)n1 | -3.806%
47 | N#Cc1cccc(C(=O)N2C[C@H]3CC[C@@H]2CN(C(=O)C2CCC2)C3)c1 | -9.215%
48 | O=c1c2cnc(N3CCOCC3)nc2ccn1-c1ccccc1 | 4.201%
49 | COc1ccc2c3c1CN(C(=O)N(C)C)CC3=CC(C)(C)CO2 | 71.28%
50 | CCOc1cc(CNCc2ncc[nH]2)c(Cl)cc1OC(C)C | -9.365%
51 | CC1CCN(C(=O)CSc2nc3c(cnn3CCO)c(=O)[nH]2)CC1 | 123.1%
52 | COCC1CN(C(=O)Nc2cc(Br)ccc2F)CCO1 (stereo not drawn) | -0.1525%
53 | CN(C)Cc1ccnc(C2CN(Cc3c(F)cccc3F)CCO2)n1 (stereo not drawn) | 127%
54 | Cc1ccncc1C(=O)N1CC[C@@]2(O)CCN(C3CCCCC3)C[C@H]2C1 | -0.1912%
55 | COCCN(CC1CC1)c1nc(CCN)nc2ccccc12 | 101.5%
56 | CC(C)Nc1ncnc2c1CCN(C(=O)[C@H]1CCCO1)CC2 | 89.47%
57 | COc1ccc(OCc2cc(C(=O)N3CCOCC3)n[nH]2)c(Cl)c1 | -1.083%
58 | CN1CCC(C(=O)N2CCC(c3ccc4c(N)n[nH]c4n3)CC2)CC1 | 104%
59 | CC(C)OCCN1CCC(Nc2ncc(Br)cn2)CC1 | 82.04%
60 | CN(Cc1ccc(Cl)s1)C(=O)Cn1nc(-c2ccc(F)cc2)oc1=O | -64%
61 | CCOC1CCN(C(=O)NCCN(C)C(=O)OC(C)(C)C)CC1 | 7.411%
62 | Cc1ccc(-c2nnc(CN3CC[C@H](CO)[C@@H](O)C3)o2)n1C | -9.968%
63 | COc1nccnc1N1CCN(Cc2cccc(C)c2)C(=O)C1 | -1.846%
64 | CC1CCN(C(=O)NCC(=O)N(C)CC(F)(F)F)C1 (stereo not drawn) | 103.3%
65 | Cc1cnn(CC2CN(c3ccc(C#N)cn3)CCO2)c1 (stereo not drawn) | 117.6%
66 | Cc1ccc(C(=O)Nc2ccccc2F)n1C | 94.36%

Row | SMILES | Percent Effect
67 | Cn1cc(C2CCCN2C(=O)CCCOCc2ccccc2)cn1 (stereo not drawn) | 2.254%
68 | CCc1ccc(C(=O)NC2CCN(c3ccn(C)n3)C2)o1 (stereo not drawn) | -10.19%
69 | NC(=O)CN1CCC(OCc2ccc(Cl)c(Cl)c2)CC1 | 99.68%
70 | CCCNC(=O)C[C@@H]1CCN(C(=O)c2cccnc2)C[C@@H]1CC | -4.226%
71 | OC1(CNCc2ccc(F)c(C(F)(F)F)c2)CCSCC1 | 2.477%
72 | Cc1ccc(=O)n(Cc2nc(C(C)OCC(C)C)no2)n1 (stereo not drawn) | -10.1%
73 | Cc1cc(C(=O)N2CCN(C(=O)Cc3ccccn3)CC2)c(C)s1 | 2.124%
74 | COCCC1COC2(CCN(C(=O)C3CCCC3)CC2)C1 (stereo not drawn) | -1.347%
75 | OC1(CNC2CCN(Cc3ccncc3)CC2)CCc2ccccc21 (stereo not drawn) | 9.315%
76 | Cc1nccn1CCCn1cncc1-c1ccc2c(c1)CC(C)N2C.Cl (stereo not drawn) | 92.09%
77 | CCc1ncnc2c1CCN(Cc1cccs1)CC2.O=C(O)C(F)(F)F | -3.657%
78 | CN1CC[C@]2(CN(Cc3nccs3)C[C@H]2c2ccccc2)C1=O.O=C(O)C(F)(F)F | -12.3%
79 | Cc1nnc([C@@H]2CC[C@@H]3[C@@H](CCN3C3CCC3)O2)o1 | 107.1%
80 | CN(C)Cc1cnc(C2CCN(C(=O)c3cccc(F)c3)C2)[nH]1 (stereo not drawn) | 98.09%
81 | COCc1nn(Cc2ccc(Cl)s2)c(=O)o1 | 85.2%
82 | Cc1noc(C)c1CN1CC2(CCN(C(=O)c3cccn3C)C2)CC1=O (stereo not drawn) | -4.057%
83 | Cn1cc(N2CCC(NC(=O)c3c(F)cccc3F)C2=O)cn1 (stereo not drawn) | -6.231%
84 | CCOC(=O)CNC(=O)Cn1c(-c2ccoc2)nc(C)c1C | 117%
85 | O=C(N[C@]12CC1CN(C(=O)c1ccco1)C2)c1ccoc1 (stereo partly drawn) | -22.61%
86 | CC(=O)NCc1ccc(-n2ccnc2C)nc1 | 28.24%
87 | CNC(=O)c1cnc(/C=C/c2ccc(O)c(OC)c2)s1 | 0.2416%
88 | O=C1CCN(C(=O)C2(c3ccc(F)cc3)CCCCC2)CCN1 | -15.47%

Row | SMILES | Percent Effect
89 | CCn1nnc2c1C(COCCN(C)C)CN(S(C)(=O)=O)C2.O=C(O)C(F)(F)F (stereo not drawn) | -1.029%
90 | Cc1ccccc1CSc1ncccc1C(=O)N(C)C | 111%
91 | CC(C)[C@H](NS(C)(=O)=O)C(=O)NCc1cc(-c2ccco2)nn1C | 131.1%
92 | COc1c(CNC2CCN(C(C)(C)C)CC2)c(C(C)C)nn1C | 2.143%
93 | CC(C)Nc1ncnc2c1CCN(Cc1ccoc1)CC2 | 96.99%
94 | COc1cccc(OCC(=O)NS(=O)(=O)c2cc(F)ccc2F)c1 | -14.39%
95 | O=C(NCc1ccc(F)cc1F)C(c1cccnc1)N1CCOCC1 (stereo not drawn) | -3.204%
96 | Cc1noc(C(C)C)c1C(=O)NCC(c1ccccc1)N(C)C (stereo not drawn) | 108.3%
97 | COc1ccc(CN2CCOC[C@H](OCC(=O)N(C)C)C2)cc1 | -7.108%
98 | CC(NC(=O)c1cnccn1)c1nnc2ccccn12 (stereo not drawn) | -8.378%
99 | CCc1nc(Cn2nc(COC)oc2=O)cs1 | 8.463%
100 | Cc1cc(Br)c(O)c(-c2nc(N3CCOCC3)sc2C)c1 | 133.3%
101 | Cc1noc(-c2cccnc2N2CCN(c3cnn(C)c3)CC2)n1 | -14.91%
102 | OCCNc1nccc(-c2c[nH]nc2-c2ccco2)n1 | 131.5%
103 | CC(C)NC(=O)N1CCC2(CC1)[C@@H]1CN(C(=O)N(C)C)C[C@@H]1C(=O)N2C | -31.71%
104 | O=C(CN1CCN(c2nccs2)CC1)Nc1cccnc1 | 105.2%
105 | O=C(CNC(=O)N(Cc1ccoc1)C1CCCCC1)N1CCCC1 | -3.863%
106 | O=C(CN1CC(n2cccn2)C1)NCCc1ccc(F)cc1 | 97.63%
107 | CCSc1ccc(C(=O)N2CCCCC2C(=O)N2CCCC2)cn1 (stereo not drawn) | 151.8%
108 | COCC(O)CN1CCC(=O)N(CC2CC2)Cc2ccccc21 (stereo not drawn) | 108.3%
